# Data reported in PubChem BioAssay (EPA / NIEHS).
# The source made the active and inactive calls. The calls were made as follows: active = hit-call score of the fitted dose curve at least 0.9, where 1 is the maximum; inactive = score below 0.9.
# Tests used:
# [1] = target: Bile acid receptor (Homo sapiens) (UniProt Q96RI1); experiment: ATG_IR1_CIS: Attagene CIS-FACTORIAL HepG2 Assay for human Nuclear Receptor Subfamily 1 Group H Member 4 (NR1H4), IR1 submotif (AID 2282946); details: IR1 reporter transcription, actives raise or lower the signal
# Chain of Bile acid receptor (Homo sapiens) (Q96RI1 whole entry, looked up, the tested form may be a part): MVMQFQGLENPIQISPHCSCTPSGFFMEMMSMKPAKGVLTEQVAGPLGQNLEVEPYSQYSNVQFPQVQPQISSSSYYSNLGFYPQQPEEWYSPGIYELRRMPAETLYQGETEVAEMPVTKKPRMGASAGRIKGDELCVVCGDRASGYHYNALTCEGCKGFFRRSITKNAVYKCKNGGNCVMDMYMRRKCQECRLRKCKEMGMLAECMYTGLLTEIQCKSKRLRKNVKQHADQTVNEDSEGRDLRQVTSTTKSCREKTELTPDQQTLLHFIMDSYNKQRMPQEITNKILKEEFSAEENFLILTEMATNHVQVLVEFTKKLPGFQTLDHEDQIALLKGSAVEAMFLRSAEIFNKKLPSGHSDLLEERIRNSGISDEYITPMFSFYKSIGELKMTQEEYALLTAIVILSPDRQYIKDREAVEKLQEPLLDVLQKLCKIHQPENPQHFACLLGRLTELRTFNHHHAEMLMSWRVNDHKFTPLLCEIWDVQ
# Procedure, shortened: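 Cells (human HepG2) carry transiently transfected cis-promoter reporter transcription units. Compounds are incubated 24 h, total RNA is reverse-transcribed and amplified, and labelled fragments are resolved by capillary electrophoresis. Curves use DMSO as baseline.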
# [2] = ATG_ISRE_CIS: Attagene CIS-FACTORIAL HepG2 Assay for human Interferon Regulatory Factor 1 (IRF1) binding to an Interferon-Stimulated Response Element (ISRE) (AID 2282948); details: HepG2 ISRE cis-reporter (Attagene), mRNA transcription readout; actives raise or lower the signal
# Procedure, shortened: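 Transiently transfected HepG2 cells carrying cis-element reporter units, dosed 24 hours. Reporter mRNA quantified by RT-PCR, fluorescent primer extension, HpaI digestion and capillary electrophoresis. Bidirectional fitting relative to DMSO.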
# [3] = ATG_M_32_CIS: Attagene CIS-FACTORIAL HepG2 Assay for M32 Transcription Factor (Internal Marker) (AID 2282949); details: HepG2 Attagene cis-factorial M32 reporter, mRNA; actives raise or lower the signal;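 also: background control marker of the multiplexed CIS panel rather than a real target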
# Procedure, shortened: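 Internal background marker read-out: RT-PCR/capillary electrophoresis fluorescence of reporter transcripts from transiently transfected HepG2 cells after 24 h chemical exposure. Activity fitted bidirectionally relative to DMSO negative control.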
# [4] = ATG_M_06_CIS: Attagene CIS-FACTORIAL HepG2 Assay for M06 Transcription Factor (Internal Marker) (AID 2282950); details: HepG2 Attagene CIS-FACTORIAL M06 internal marker reporter; actives raise or lower the signal
# Procedure, shortened: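 HepG2 liver cells, 24 h exposure. Reporter transcripts from transfected cis-element constructs quantified by RT-PCR/capillary electrophoresis fluorescence. Bidirectional curve fit against DMSO.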
# [5] = target: Hypoxia-inducible factor 1-alpha (Homo sapiens) (UniProt Q16665); experiment: ATG_HIF1a_CIS: Attagene CIS-FACTORIAL HepG2 Assay for human Hypoxia Inducible Factor 1 (HIF1A) (AID 2282951); details: HepG2 Attagene cis-factorial HIF1a reporter transcription; actives raise or lower the signal
# Chain of Hypoxia-inducible factor 1-alpha (Homo sapiens) (Q16665 whole entry, looked up): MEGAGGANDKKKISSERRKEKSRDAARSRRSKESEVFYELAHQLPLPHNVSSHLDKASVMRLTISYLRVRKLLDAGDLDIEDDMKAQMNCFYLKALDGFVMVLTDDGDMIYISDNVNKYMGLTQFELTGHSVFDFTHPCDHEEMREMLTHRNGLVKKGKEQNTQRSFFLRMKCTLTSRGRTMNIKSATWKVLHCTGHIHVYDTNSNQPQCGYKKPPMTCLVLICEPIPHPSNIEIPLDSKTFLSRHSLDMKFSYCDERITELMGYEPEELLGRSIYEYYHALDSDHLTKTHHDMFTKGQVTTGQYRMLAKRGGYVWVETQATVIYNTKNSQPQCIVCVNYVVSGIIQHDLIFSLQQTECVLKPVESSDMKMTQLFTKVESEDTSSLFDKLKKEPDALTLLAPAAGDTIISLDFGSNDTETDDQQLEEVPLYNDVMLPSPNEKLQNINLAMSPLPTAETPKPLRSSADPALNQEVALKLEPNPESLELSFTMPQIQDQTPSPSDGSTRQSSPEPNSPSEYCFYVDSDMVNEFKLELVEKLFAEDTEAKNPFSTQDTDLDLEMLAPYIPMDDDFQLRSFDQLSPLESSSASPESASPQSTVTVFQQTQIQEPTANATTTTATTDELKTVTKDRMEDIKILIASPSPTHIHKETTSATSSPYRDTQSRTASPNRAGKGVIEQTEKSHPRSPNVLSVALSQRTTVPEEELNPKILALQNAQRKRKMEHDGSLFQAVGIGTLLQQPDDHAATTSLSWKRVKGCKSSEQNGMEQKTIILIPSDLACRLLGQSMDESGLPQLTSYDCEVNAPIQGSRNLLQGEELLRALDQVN
# Procedure, shortened: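 In this multiplexed cell assay, HepG2 cells bearing transfected cis reporters are dosed for 24 h and reporter mRNA is read by RT-PCR plus capillary electrophoresis; signal increases and decreases are both scored against DMSO.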
# [6] = target: Hepatocyte nuclear factor 6 (Homo sapiens) (UniProt Q9UBC0); experiment: ATG_HNF6_CIS: Attagene CIS-FACTORIAL HepG2 Assay for human Hepatocyte Nuclear Factor 6 (HNF6) (AID 2282952); details: HepG2 Attagene cis-factorial HNF6 reporter transcription; actives raise or lower the signal
# Chain of Hepatocyte nuclear factor 6 (Homo sapiens) (Q9UBC0 whole entry, looked up): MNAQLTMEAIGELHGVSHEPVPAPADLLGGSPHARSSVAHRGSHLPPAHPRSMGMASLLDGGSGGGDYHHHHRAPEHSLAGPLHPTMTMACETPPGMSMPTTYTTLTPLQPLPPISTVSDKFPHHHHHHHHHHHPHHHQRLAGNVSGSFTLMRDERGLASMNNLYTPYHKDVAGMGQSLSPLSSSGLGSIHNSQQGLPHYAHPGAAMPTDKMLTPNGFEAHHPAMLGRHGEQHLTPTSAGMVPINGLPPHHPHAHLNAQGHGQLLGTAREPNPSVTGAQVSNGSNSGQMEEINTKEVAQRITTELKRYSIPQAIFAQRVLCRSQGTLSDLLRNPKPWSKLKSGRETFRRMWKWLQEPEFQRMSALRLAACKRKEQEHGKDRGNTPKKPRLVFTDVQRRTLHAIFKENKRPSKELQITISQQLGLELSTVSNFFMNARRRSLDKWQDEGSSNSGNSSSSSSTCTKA
# Procedure, shortened: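 Multiplexed mRNA reporter assay in transfected HepG2; 24 h dosing; RT-PCR plus capillary electrophoresis fluorescence; DMSO-referenced bidirectional curve fitting.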
# [7] = ATG_MRE_CIS: Attagene CIS-FACTORIAL HepG2 Assay for human Metal Responsive Element (MRE) (AID 2282954); details: HepG2 MRE cis-reporter transcription, Attagene multiplex; actives raise or lower the signal
# Procedure, shortened: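 After a 24 h chemical exposure, transiently transfected HepG2 cells yield RNA whose reporter sequences are amplified, FAM-labelled and sized by capillary electrophoresis. Curves are fitted bidirectionally relative to DMSO.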
# [8] = ATG_PBREM_CIS: Attagene CIS-FACTORIAL HepG2 Assay for human Phenobarbital-responsive Enhancer Module (PBREM) (AID 2282955); details: HepG2 PBREM cis-reporter, Attagene multiplexed transcription; actives raise or lower the signal
# Procedure, shortened: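 After a 24 h incubation with test chemical, transfected HepG2 cells yield total RNA; reporter-specific RT-PCR products are fluorescently labelled, HpaI-digested and resolved by capillary electrophoresis against ROX size standards.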
# [9] = target: Paired box protein Pax-6 (Homo sapiens) (UniProt P26367); experiment: ATG_Pax6_CIS: Attagene CIS-FACTORIAL HepG2 Assay for human Paired Box 6 (PAX6) (AID 2282956); details: HepG2 CIS-FACTORIAL PAX6 reporter transcription, RNA readout; actives raise or lower the signal
# Chain of Paired box protein Pax-6 (Homo sapiens) (P26367 whole entry, looked up): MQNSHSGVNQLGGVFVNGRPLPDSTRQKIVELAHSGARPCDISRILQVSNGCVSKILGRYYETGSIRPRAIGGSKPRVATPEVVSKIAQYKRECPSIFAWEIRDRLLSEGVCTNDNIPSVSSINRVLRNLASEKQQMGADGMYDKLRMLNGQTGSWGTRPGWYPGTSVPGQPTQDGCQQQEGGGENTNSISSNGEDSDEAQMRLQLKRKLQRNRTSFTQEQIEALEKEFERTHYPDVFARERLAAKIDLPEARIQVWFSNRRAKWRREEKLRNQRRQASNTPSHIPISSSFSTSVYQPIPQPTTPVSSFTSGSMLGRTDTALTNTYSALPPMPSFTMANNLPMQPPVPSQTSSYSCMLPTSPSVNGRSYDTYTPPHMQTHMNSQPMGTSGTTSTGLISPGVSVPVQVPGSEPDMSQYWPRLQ
# Procedure, shortened: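 HepG2 cells transiently transfected with cis-promoter-driven multiplexed reporter units sensing endogenous transcription factor activity; 24 h chemical exposure. Reporter mRNA quantified by RT-PCR, 6-FAM labelling, HpaI digestion and capillary electrophoresis; bidirectional fit versus DMSO baseline.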
# [10] = ATG_PXRE_CIS: Attagene CIS-FACTORIAL HepG2 Assay for human Pregnane X Receptor Element (PXRE) (AID 2282957); details: HepG2 Attagene CIS-FACTORIAL PXRE reporter, mRNA; actives raise or lower the signal
# Procedure, shortened: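 Cells: HepG2, transiently transfected reporter units under cis promoter control. Exposure: 24 h. Detection: reporter mRNA via RT-PCR/CE fluorescence; bidirectional fitting, DMSO-referenced.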
# [11] = ATG_PPRE_CIS: Attagene CIS-FACTORIAL HepG2 Assay for human Peroxisome Proliferator-activated Response Element (PPRE) (AID 2282958); details: HepG2 PPRE cis-element reporter, Attagene transcription factor profiling; actives raise or lower the signal
# Procedure, shortened: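 Multiplexed reporter transcription units under cis-regulatory promoters were transfected into HepG2 cells to capture endogenous factor activity. A 24 h incubation preceded RNA isolation and fluorescent RT-PCR fragment analysis.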
# [12] = ATG_RORE_CIS: Attagene CIS-FACTORIAL HepG2 Assay for human RAR-related Orphan Receptor Element (RORE) (AID 2282959); details: HepG2 Attagene cis-factorial RORE reporter, mRNA; actives raise or lower the signal
# Procedure, shortened: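 Fluorescence intensity of reporter-specific cDNA fragments, separated by capillary electrophoresis, gives the signal. Source: HepG2 liver cells transiently transfected with cis-element reporters and exposed 24 h; DMSO-normalized bidirectional fit.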
# [13] = ATG_Sox_CIS: Attagene CIS-FACTORIAL HepG2 Assay for human SRY-box transcription factor (SOX) (AID 2282960); details: HepG2 Attagene cis-factorial SOX reporter, mRNA; actives raise or lower the signal
# Procedure, shortened: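 After 24 h of chemical treatment, transfected HepG2 reporter cells are lysed for total RNA. Transcript levels come from RT-PCR with labelled primer extension and capillary electrophoresis, analysed bidirectionally versus DMSO.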
# [14] = target: Transcription factor Sp1 (Homo sapiens) (UniProt P08047); experiment: ATG_Sp1_CIS: Attagene CIS-FACTORIAL HepG2 Assay for human Specificity Protein 1 (Sp1) (AID 2282961); details: HepG2 Sp1 cis-reporter transcription, actives raise or lower the signal
# Chain of Transcription factor Sp1 (Homo sapiens) (P08047 whole entry, looked up): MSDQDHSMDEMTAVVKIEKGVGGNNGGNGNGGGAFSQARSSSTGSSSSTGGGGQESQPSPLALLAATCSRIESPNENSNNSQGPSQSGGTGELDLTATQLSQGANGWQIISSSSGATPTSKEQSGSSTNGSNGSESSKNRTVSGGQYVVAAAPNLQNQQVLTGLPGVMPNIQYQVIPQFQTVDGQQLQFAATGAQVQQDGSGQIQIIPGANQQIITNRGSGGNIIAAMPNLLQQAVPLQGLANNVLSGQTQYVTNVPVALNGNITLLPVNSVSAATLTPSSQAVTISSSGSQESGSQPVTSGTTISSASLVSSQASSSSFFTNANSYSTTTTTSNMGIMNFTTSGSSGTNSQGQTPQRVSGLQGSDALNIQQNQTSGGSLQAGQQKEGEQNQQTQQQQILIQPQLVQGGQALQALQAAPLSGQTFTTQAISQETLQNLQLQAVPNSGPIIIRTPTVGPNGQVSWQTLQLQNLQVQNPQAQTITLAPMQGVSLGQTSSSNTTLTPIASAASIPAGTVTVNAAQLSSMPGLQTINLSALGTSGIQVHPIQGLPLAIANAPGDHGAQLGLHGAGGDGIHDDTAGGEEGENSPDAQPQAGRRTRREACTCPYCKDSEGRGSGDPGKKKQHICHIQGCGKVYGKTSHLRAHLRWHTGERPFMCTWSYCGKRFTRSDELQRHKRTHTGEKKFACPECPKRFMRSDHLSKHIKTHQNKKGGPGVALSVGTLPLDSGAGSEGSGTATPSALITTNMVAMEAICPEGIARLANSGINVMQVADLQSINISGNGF
# Procedure, shortened: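 Sp1-driven reporter mRNA, read as capillary electrophoresis fluorescence after RT-PCR, in transiently transfected HepG2 cells dosed for 24 h; signal change in either direction relative to DMSO.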
# [15] = ATG_SREBP_CIS: Attagene CIS-FACTORIAL HepG2 Assay for human Sterol Regulatory Element Binding (SREBP) (AID 2282962); details: HepG2 Attagene cis-factorial SREBP reporter, mRNA; actives raise or lower the signal
# Procedure, shortened: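 HepG2 cells transiently transfected with multiplexed cis-promoter reporter units sensing endogenous transcription factors; reporter mRNA measured 24 h after dosing by RT-PCR, 6-FAM labeling, HpaI digestion and capillary electrophoresis. Bidirectional fit versus DMSO.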
# [16] = target: Signal transducer and activator of transcription 3 (Homo sapiens) (UniProt P40763); experiment: ATG_STAT3_CIS: Attagene CIS-FACTORIAL HepG2 Assay for human Signal Transducer and Activator of Transcription 3 (STAT3) (AID 2282963); details: HepG2, Attagene cis-factorial STAT3 reporter transcription; actives raise or lower the signal
# Chain of Signal transducer and activator of transcription 3 (Homo sapiens) (P40763 whole entry, looked up): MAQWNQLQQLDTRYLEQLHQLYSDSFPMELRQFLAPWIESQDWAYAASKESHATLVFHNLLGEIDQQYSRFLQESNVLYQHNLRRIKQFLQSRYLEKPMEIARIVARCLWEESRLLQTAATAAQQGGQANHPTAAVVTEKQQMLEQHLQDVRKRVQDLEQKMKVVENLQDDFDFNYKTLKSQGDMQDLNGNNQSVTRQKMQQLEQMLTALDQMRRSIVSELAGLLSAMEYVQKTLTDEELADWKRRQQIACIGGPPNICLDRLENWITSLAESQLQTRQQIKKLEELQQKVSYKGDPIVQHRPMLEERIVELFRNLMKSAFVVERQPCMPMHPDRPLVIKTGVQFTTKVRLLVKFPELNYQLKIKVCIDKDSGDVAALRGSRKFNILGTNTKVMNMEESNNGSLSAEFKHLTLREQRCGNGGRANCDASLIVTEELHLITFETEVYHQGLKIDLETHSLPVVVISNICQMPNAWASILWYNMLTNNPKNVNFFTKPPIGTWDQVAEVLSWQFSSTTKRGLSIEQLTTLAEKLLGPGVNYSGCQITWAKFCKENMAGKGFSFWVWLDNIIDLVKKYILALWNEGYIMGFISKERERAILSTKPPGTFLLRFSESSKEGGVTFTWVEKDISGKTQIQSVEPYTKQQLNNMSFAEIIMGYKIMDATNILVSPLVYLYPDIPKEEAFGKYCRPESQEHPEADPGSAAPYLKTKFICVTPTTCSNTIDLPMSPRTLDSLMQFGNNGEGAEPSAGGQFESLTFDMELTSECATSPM
# Procedure, shortened: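 After a 24 h compound incubation, total RNA from MRTU-transfected HepG2 cells was converted to cDNA and reporter sequences PCR-amplified, labelled and profiled by capillary electrophoresis. Gain and loss of signal were referenced to DMSO.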
# [17] = ATG_TA_CIS: Attagene CIS-FACTORIAL HepG2 Assay for human TA Basal Promoter (AID 2282964); details: HepG2 Attagene CIS-factorial TA basal promoter reporter; actives raise or lower the signal
# Procedure, shortened: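 Fluorescence from labelled RT-PCR reporter fragments, separated by capillary electrophoresis, gives the signal. Cells: HepG2 transiently carrying multiple reporter units, 24 h chemical dosing. Gain or loss relative to DMSO.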
# [18] = ATG_TCF_b_cat_CIS: Attagene CIS-FACTORIAL HepG2 Assay for human T-Cell-Factor with beta-catenin (TCF/b-cat) (AID 2282965); details: HepG2 TCF/beta-catenin cis-reporter transcription, actives raise or lower the signal
# Procedure, shortened: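 Endogenous transcription factor activity is captured through cis-promoter reporter constructs transiently introduced into human HepG2 liver cells. Induced reporter mRNA is measured after 24 h and fitted bidirectionally relative to DMSO.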
# [19] = target: Heat shock factor protein 1 (Homo sapiens) (UniProt Q00613); experiment: ATG_HSE_CIS: Attagene CIS-FACTORIAL HepG2 Assay for human Heat Shock Transcription Factor 1 (HSE) (AID 2282953); details: HepG2 HSE cis-reporter, Attagene RNA transcription; actives raise or lower the signal
# Chain of Heat shock factor protein 1 (Homo sapiens) (Q00613 whole entry, looked up, the tested form may be a part): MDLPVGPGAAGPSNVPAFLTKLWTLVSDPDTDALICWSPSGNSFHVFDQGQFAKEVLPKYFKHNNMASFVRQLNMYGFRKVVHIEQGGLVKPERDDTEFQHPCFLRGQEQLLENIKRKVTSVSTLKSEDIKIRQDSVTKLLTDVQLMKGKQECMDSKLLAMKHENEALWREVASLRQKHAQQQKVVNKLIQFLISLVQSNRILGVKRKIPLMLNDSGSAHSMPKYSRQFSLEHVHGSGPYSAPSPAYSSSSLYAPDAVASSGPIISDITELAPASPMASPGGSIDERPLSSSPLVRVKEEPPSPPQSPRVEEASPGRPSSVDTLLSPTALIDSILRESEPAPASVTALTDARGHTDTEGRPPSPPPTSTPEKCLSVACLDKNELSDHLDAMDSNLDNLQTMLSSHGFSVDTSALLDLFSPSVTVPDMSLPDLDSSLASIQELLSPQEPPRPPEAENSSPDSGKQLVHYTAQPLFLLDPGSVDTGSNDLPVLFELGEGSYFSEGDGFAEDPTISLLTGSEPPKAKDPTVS
# Procedure, shortened: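 Endogenous transcription factor activity captured via cis-promoter reporter units transfected into HepG2; treatment lasted 24 h. Fluorescence intensity of reporter fragments analysed with bidirectional curve fitting, DMSO baseline.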
smiles,measurement,setting,value
CC(=O)Nc1ccccc1O,outcome,[1],inactive
same,outcome,[2],inactive
same,outcome,[3],inactive
same,outcome,[4],inactive
same,outcome,[5],inactive
same,outcome,[6],inactive
same,outcome,[7],inactive
same,outcome,[8],inactive
same,outcome,[9],inactive
same,outcome,[10],inactive
same,outcome,[11],inactive
same,outcome,[12],inactive
same,outcome,[13],inactive
same,outcome,[14],inactive
same,outcome,[15],inactive
same,outcome,[16],inactive
same,outcome,[17],inactive
same,outcome,[18],inactive
CCCCO,outcome,[1],inactive
same,outcome,[2],inactive
same,outcome,[3],inactive
same,outcome,[4],inactive
same,outcome,[5],inactive
same,outcome,[6],inactive
same,outcome,[19],inactive
same,outcome,[7],inactive
same,outcome,[9],inactive
same,outcome,[10],inactive
same,outcome,[11],inactive
same,outcome,[13],inactive
same,outcome,[14],inactive
same,outcome,[15],inactive
same,outcome,[16],inactive
Sc1nc(S)nc(S)n1,outcome,[1],inactive
same,outcome,[2],inactive
same,outcome,[3],inactive
same,outcome,[4],inactive
same,outcome,[5],inactive
same,outcome,[19],inactive
same,outcome,[7],inactive
same,outcome,[9],inactive
same,outcome,[10],inactive
same,outcome,[12],inactive
same,outcome,[13],inactive
same,outcome,[14],inactive
same,outcome,[15],inactive
same,outcome,[16],inactive
same,outcome,[17],inactive
O=Nc1ccc(Nc2ccccc2)cc1,AC50,[1],13.7 µM (active)
same,AC50,[2],25.4 µM (active)
same,outcome,[3],inactive
same,outcome,[4],inactive
same,AC50,[6],25.2 µM (active)
same,AC50,[19],27.8 µM (active)
same,AC50,[7],20 µM (active)
same,AC50,[8],59.3 µM (active)
same,AC50,[9],33.4 µM (active)
same,AC50,[10],22.6 µM (active)
same,outcome,[11],inactive
same,outcome,[12],inactive
same,AC50,[13],47.6 µM (active)
same,AC50,[14],55 µM (active)
same,AC50,[15],33.4 µM (active)
same,outcome,[16],inactive
same,outcome,[17],inactive
same,AC50,[18],20.9 µM (active)
